RECQ1 helicase = qHTS Assay for Inhibitors of RecQ-Like Dna Helicase 1 (RECQ1). 0.54% of 240,000 active. Potency, µM (top dose mostly 57.3 µM), hits mostly inhibitors. RECQ1 DNA unwinding, red fluorescence kinetic read. ATP-dependent DNA helicase Q1 (Homo sapiens), P46063; also: nearly all actives have a fitted effect of over 30% in size
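RECQ1T1 50 nM; forked duplex (20 bp + 30-nt ss tails) 200 nM, ATP 2 mM final; pH 8.0, 2 mM MgCl2, 2.5 ug/ml poly(dI-dC); 15 min compound preincubation; discontinuous kinetic read over 2 h at RT.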
BLM helicase inh = qHTS Assay for Inhibitors of Bloom's syndrome helicase (BLM) | Potency, µM (doses to about 56.1 µM), actives largely listed as inhibitors | 0.2% of 350,000 active | recombinant BLM DNA unwinding, fluorescence dequenching | RecQ-like DNA helicase BLM (Homo sapiens), P54132; also: nearly all actives have a fitted effect of over 35% in size
JMJD2E inh = qHTS Assay for Inhibitors of Human Jumonji Domain Containing 2E (JMJD2E). AID 2147, 2009. Lysine-specific demethylase 4E (Homo sapiens), B2RXH2. JMJD2E catalytic domain, FDH-coupled NADH fluorescence (FDH is formaldehyde dehydrogenase). 1.6% of 230,000 active. Potency, µM (titrated, usually from 57.1 µM), hits mostly inhibitors; active = well fitted inhibition curve with a large enough effect, not every such curve was filed as active; inconclusive = small, poorly fitted or top-dose-only effect, or another doubt; inactive = no such curve, though single readings can be large or run the other way; also: nearly all actives have a fitted effect of over 50% in size
Target sequence (B2RXH2 1-337 limits assumed): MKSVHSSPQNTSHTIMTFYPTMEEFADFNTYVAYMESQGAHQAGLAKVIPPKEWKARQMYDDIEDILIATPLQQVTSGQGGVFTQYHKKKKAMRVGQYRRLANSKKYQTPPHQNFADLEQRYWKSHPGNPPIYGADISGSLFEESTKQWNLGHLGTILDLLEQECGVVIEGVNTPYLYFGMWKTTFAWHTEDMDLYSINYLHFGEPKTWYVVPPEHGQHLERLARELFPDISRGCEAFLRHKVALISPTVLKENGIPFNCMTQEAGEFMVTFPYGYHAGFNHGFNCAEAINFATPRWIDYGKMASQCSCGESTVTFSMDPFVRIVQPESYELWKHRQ
TDP1 block = qHTS Assay for Inhibitors of Tyrosyl-DNA Phosphodiesterase (TDP1); recombinant TDP1, AlphaScreen DNA substrate cleavage; Potency, µM (titrated, usually from 130 µM), most hits filed as inhibitors; 0.28% of 350,000 active; AID 485290, 2010; also: nearly all actives have a fitted effect of over 40% in size
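Signal: AlphaScreen proximity between streptavidin donor and anti-FITC acceptor beads on intact substrate. Reaction: Tdp1 1 nM, substrate 15 nM final, 5 min RT after 15 min compound preincubation.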
APE1 inh-1 = qHTS Assay for Inhibitors of the Human Apurinic/apyrimidinic Endonuclease 1 (APE1); DNA repair nuclease/redox regulator APEX1 (Homo sapiens), P27695; recombinant APE1, TAMRA/BHQ-2 abasic DNA cleavage fluorescence; Potency, µM (highest dose often 65.8 µM), actives largely listed as inhibitors; 0.35% of 350,000 active; also: nearly all actives have a fitted effect of over 55% in size
Target sequence (P27695 whole entry, looked up): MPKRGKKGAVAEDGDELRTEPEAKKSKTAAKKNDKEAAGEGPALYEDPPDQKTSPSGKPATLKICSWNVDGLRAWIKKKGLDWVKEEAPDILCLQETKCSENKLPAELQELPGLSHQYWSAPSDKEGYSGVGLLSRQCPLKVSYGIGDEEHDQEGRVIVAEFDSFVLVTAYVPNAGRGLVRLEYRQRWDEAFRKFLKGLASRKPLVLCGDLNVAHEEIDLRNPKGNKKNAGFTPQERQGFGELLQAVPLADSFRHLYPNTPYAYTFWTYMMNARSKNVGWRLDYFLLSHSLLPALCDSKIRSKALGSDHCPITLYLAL
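Kinetic fluorescence read (525 ex/598 em nm, three reads 60 s apart) of AP-site incision; signal = third minus first read. Enzyme 0.75 nM, dual-labelled THF duplex 50 nM, compound preincubation 15 min RT.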
L3MBTL1 inh = qHTS Assay for the Inhibitors of L3MBTL1; Lethal(3)malignant brain tumor-like protein 1 (Homo sapiens), Q9Y468; Potency, µM (doses to about 57.1 µM), most hits filed as inhibitors; AlphaScreen L3MBTL1–H3K9me1 peptide binding; 0.66% of 230,000 active; also: nearly all actives have a fitted effect of over 60% in size
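Displacement of a biotinylated histone H3(1-15) peptide monomethylated at Lys9 (75 nM) from L3MBTL1 (50 nM) was measured by AlphaScreen after a 30 min room-temperature compound incubation; cefsulodin titration served as intraplate control.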
APE1 dye cs = Counterscreen for APE1 Inhibitors: Fluorescent Dye Displacement Assay; AID 2564, 2010; shares compounds with APE1 inh-1; DNA fluorescent dye displacement counterscreen, fluorescence; Potency, µM (top dose mostly 28.5 µM), most hits filed as inhibitors; 7% of 480 active;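 also: loss of thiazole orange fluorescence as the dye is displaced from duplex DNA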
EndoIV counter = Counterscreen for APE1 Inhibitors: qHTS Assay for Inhibitors of Endonuclease IV; Potency, µM (doses to about 27.1 µM), usual class: inhibitors; AID 2565, 2010; shares compounds with APE1 inh-1; 4% of 560 active; E. coli Endo IV, fluorogenic AP-site DNA cleavage
APE1 inh-2 = Confirmation qHTS Assay for Inhibitors of the Human Apurinic/apyrimidinic Endonuclease 1 (APE1). Potency, µM (highest dose often 57.1 µM), most hits filed as inhibitors. shares compounds with APE1 inh-1. 44% of 750 active. purified APE1, fluorogenic abasic-site DNA cleavage; also: nearly all actives have a fitted effect of over 30% in size
APE1 FP = qHTS FP-Based Assay for Inhibitors of the Human Apurinic/apyrimidinic Endonuclease 1 (APE1); 7% of 480 active; Potency, µM (doses to about 28.5 µM), actives largely listed as inhibitors; shares compounds with APE1 inh-1; APE1 binding to TAMRA-labelled double-stranded DNA, fluorescence polarization displacement
Each line names hits and unclear results; the compound was inactive in the other large screens (follow-up assays come after a bar, where shown); ! = a repeat was not active. Shown is part of a subset that was picked to be rich in hits. Unless noted, calls follow the shape of the dose curve; as a rule, active = well fitted curve in the direction sought with a large enough effect; inconclusive = small, poorly fitted or top-dose-only effect, or another doubt; inactive = no such curve, though single readings can be large; an effect the other way counts as inactive or inconclusive.

C=C(C)C(=O)Nc1cccc(C2=NOC3(C2)C[C@@H](C(N)=O)N(C(=O)CCCCC)C3)c1 (some centres undefined)	RECQ1 helicase 25µM, TDP1 block 40µM, APE1 inh-1 inconclusive (no result: L3MBTL1 inh) | APE1 inh-2 40µM
CC1=C(C#N)c2nc(N)c(C#N)c(C)c2/C1=C\c1ccc(-c2ccccc2C(=O)O)o1	RECQ1 helicase 11µM, JMJD2E inh inconclusive, APE1 inh-1 25µM, L3MBTL1 inh 16µM (no result: TDP1 block) | APE1 dye cs 11µM | EndoIV counter inactive | APE1 inh-2 14µM | APE1 FP 13µM
O=C(CSc1nc2cc(Cl)c(Cl)cc2[nH]1)c1ccc2c(c1)OCO2	APE1 inh-1 inconclusive | APE1 dye cs inactive | EndoIV counter inactive | APE1 inh-2 inconclusive | APE1 FP inactive
COc1ccc2cc3c(N)c(C(=O)NCc4ccco4)sc3nc2c1	JMJD2E inh inconclusive
Cc1cc(N/N=C/c2ccc(O)cc2)c2cccc(C)c2n1	BLM helicase inh inconclusive, APE1 inh-1 inconclusive (no result: RECQ1 helicase, JMJD2E inh)
NC(=O)c1ccc2nc(NC(=O)c3ccc(N)cc3)sc2c1	JMJD2E inh inconclusive, TDP1 block 79µM | APE1 inh-2 inconclusive
CCC1Oc2ccc(C)cc2N(CC(=O)NCCc2ccccc2)C1=O (centres undefined)	none (no result: RECQ1 helicase, JMJD2E inh, APE1 inh-1, L3MBTL1 inh)
Cc1nc(N=Nc2ccc(S(=O)(=O)O)cc2S(=O)(=O)O)c(COP(=O)(O)O)c(C=O)c1O	JMJD2E inh inconclusive, TDP1 block 20µM, APE1 inh-1 32µM! (no result: L3MBTL1 inh) | EndoIV counter inactive | APE1 inh-2 inactive
CC[C@@H](C)[C@@H](N)C1=N[C@H](C(=O)N[C@@H](CC(C)C)C(=O)N[C@@H](CCC(=O)O)C(=O)N[C@@H](C(=O)N[C@@H]2CCCCNC(=O)[C@@H](CC(N)=O)NC(=O)[C@@H](CC(=O)O)NC(=O)[C@@H](Cc3cnc[nH]3)NC(=O)[C@@H](Cc3ccccc3)NC(=O)[C@@H]([C@H](C)CC)NC(=O)[C@@H](CCCN)NC2=O)[C@@H](C)CC)CS1	none (no result: RECQ1 helicase, BLM helicase inh, JMJD2E inh, TDP1 block, L3MBTL1 inh)
CC(=O)Oc1cc(-c2coc3cc(OC(C)=O)c(OC(C)=O)c(OC(C)=O)c3c2=O)cc(OC(C)=O)c1OC(C)=O	RECQ1 helicase 1µM, BLM helicase inh 11µM, JMJD2E inh 3.2µM, APE1 inh-1 0.32µM (no result: TDP1 block, L3MBTL1 inh) | EndoIV counter inactive | APE1 inh-2 1.1µM
CC(=O)Nc1ccc(NC(=O)C2C3C=CC(C3)C2C(=O)O)cc1 (centres undefined)	APE1 inh-1 inconclusive (no result: RECQ1 helicase, JMJD2E inh, TDP1 block)
Nc1cc([N+](=O)[O-])ccc1N1C(=O)CCCC1=O	TDP1 block 20µM, APE1 inh-1 inconclusive | APE1 inh-2 inconclusive
CC1=CCC2C(=O)N(c3nc4ccccc4n3C)C(=O)C2C1 (centres undefined)	TDP1 block 40µM, APE1 inh-1 inconclusive (no result: L3MBTL1 inh) | APE1 inh-2 40µM
Cc1nc(N=Nc2ccc(C(=O)O)cc2)c(COP(=O)(O)O)c(C=O)c1O	JMJD2E inh 28µM, TDP1 block 14µM, APE1 inh-1 inconclusive (no result: BLM helicase inh, L3MBTL1 inh) | EndoIV counter inactive | APE1 inh-2 14µM
COc1ccc2c(c1)c(=O)oc1cc(OCC(=O)NC3CCCCC3)ccc12	JMJD2E inh inconclusive, APE1 inh-1 11µM, L3MBTL1 inh inconclusive (no result: TDP1 block) | APE1 dye cs inactive | EndoIV counter inactive | APE1 inh-2 5.6µM | APE1 FP inactive
COc1ccccc1CNC(=O)Cn1c(=O)oc2ccccc21	none (no result: RECQ1 helicase, JMJD2E inh, APE1 inh-1, L3MBTL1 inh)
O=C(OCC(=O)N1CCCCCC1)c1ccc(Cl)c(S(=O)(=O)N2CCCC2)c1	APE1 inh-1 inconclusive (no result: TDP1 block) | APE1 dye cs inactive | EndoIV counter inactive | APE1 inh-2 inconclusive | APE1 FP inactive
CC1=CC(C)(C)Nc2ccc(Cc3ccc4c(c3)C(C)=CC(C)(C)N4)cc21	JMJD2E inh inconclusive, L3MBTL1 inh inconclusive
Cc1sc2ncnc(SCC(=O)NC(=O)NCc3ccco3)c2c1C	RECQ1 helicase inconclusive, TDP1 block 45µM, APE1 inh-1 28µM, L3MBTL1 inh inconclusive | APE1 dye cs inactive | EndoIV counter inactive | APE1 inh-2 inconclusive | APE1 FP inactive
Cn1c(=O)c2c(ncn2CC(=O)N/N=C/c2c[nH]c3ccccc23)n(C)c1=O	TDP1 block 79µM | APE1 inh-2 inconclusive
CCN(CC)CCNc1ccc(CO)c2sc3ccccc3c(=O)c12	APE1 inh-1 inconclusive | APE1 dye cs 7.9µM | EndoIV counter inactive | APE1 inh-2 16µM | APE1 FP inactive
CC(=O)Nc1ccc(C(=O)Nc2nc(-c3cccnc3)cs2)cc1	JMJD2E inh inconclusive, TDP1 block 71µM | APE1 inh-2 inactive
O=C(COCc1cc(-c2cccs2)on1)NCc1ccccc1Cl	none (no result: RECQ1 helicase, JMJD2E inh, APE1 inh-1, L3MBTL1 inh)
CC1(C)Oc2cc(N)c([N+](=O)[O-])cc2O1	APE1 inh-1 32µM | APE1 dye cs inactive | EndoIV counter inactive | APE1 inh-2 inactive | APE1 FP inactive
Cc1c(Cn2cnc3c(cnn3C(C)(C)C)c2=O)cccc1C(F)(F)F	none (no result: RECQ1 helicase, BLM helicase inh, JMJD2E inh, TDP1 block, L3MBTL1 inh)
Cc1ccc(C)n1-c1ccc(C(=O)O)cc1	JMJD2E inh 14µM, TDP1 block 7.9µM, APE1 inh-1 14µM (no result: L3MBTL1 inh) | APE1 inh-2 13µM
C[C@H]1Cc2c(-c3ccccc3)nc3c(c2CO1)CN(S(=O)(=O)c1ccc2c(c1)OCCN2C)CC3	none (no result: L3MBTL1 inh)
CC1=CC(C)(C)Nc2ccc(OC(=O)CN3C(=O)CCC3=O)cc21	JMJD2E inh inconclusive (no result: L3MBTL1 inh)
Cc1ccc(S(=O)(=O)N2CCc3nc(COc4ccccc4)c4c(c3C2)CO[C@@H](C)C4)cc1	none (no result: L3MBTL1 inh)

Assay outcomes (PubChem BioAssay)
